High-throughput results (PubChem BioAssay)
ClpP mod: qHTS Assay for Activators of ClpP; ATP-dependent Clp protease proteolytic subunit (Bacillus subtilis (strain 168)), P80244; purified B. subtilis ClpP, FRET peptide cleavage, 20 min; Potency, µM (series often up to 57.5 µM), inactives show at the top dose activity change, negative = active; 340,000 compounds, 1.9% hits; active = well fitted falling curve with a large enough effect; inconclusive = small, poorly fitted or top-dose-only effect; inactive = no such curve, though single readings can be large or run the other way; also: potency is read from the fitted curve at half-maximal effect; the source files actives as falling curves though it sought activators and does not explain the sign; nearly all actives have a fitted effect of over 65% in size
Target sequence (P80244 whole entry, looked up): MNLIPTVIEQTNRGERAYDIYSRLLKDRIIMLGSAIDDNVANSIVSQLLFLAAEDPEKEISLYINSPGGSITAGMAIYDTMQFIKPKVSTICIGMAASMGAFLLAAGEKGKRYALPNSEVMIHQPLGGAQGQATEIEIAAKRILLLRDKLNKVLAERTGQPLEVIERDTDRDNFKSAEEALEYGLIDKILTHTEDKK
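Purified B. subtilis ClpP, 10 microg/mL final in Tris/HCl pH8 with KCl, BSA, glycerol and Tween-20, cleaved an Abz/nitrotyrosine-quenched decapeptide. Fluorescence (ex 320, em 430) was read at 0 and 20 min at room temperature. Delta was normalized to 5.8 microM ADEP and DMSO/no-enzyme controls.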
uPA surface inh: inhibitors of cell surface uPA generation. cell surface uPA generation assay, qHTS. Potency, µM (top dose mostly 38.3 µM), inactives show top-dose activity change, negative = inhibition, hits mostly inhibitors. 330,000 compounds, 0.31% hits; active = well fitted inhibition curve with a large enough effect; inconclusive = small, poorly fitted or top-dose-only effect; inactive = no such curve, though single readings can be large or run the other way; tested in mouse RAW 264.7 cells; also: potency is read from the fitted curve at half-maximal effect; % is scaled to controls: 0 for no effect and ±100 for the full control effect; nearly all actives have a fitted effect of over 55% in size
TCR act: activators of T cell receptors | primary human leukocytes, anti-CD3, IL-2 HTRF, 48 h | Potency, µM (top dose mostly 9.22 µM), for inactives: at the top dose activation of IL-2 secretion, most hits filed as activators | 330,000 tested, under 10 active | AID 504894; also: % of control where 0% means no effect
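TCR engagement came from a-CD3 beads alone, with compounds added to primary human leukocytes for 48 hr. Secreted IL-2 bridged europium cryptate- and d2-labelled anti-IL-2 antibodies, giving FRET emission at 665nm after 320nm excitation.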
Sfp PPTase inh: blocks B. subtilis Sfp PPTase activity. Biochemical Sfp PPTase activity, qHTS. AID 1490. Q9F4F7. 310,000 compounds, 3.5% hits. Potency, µM, without a hit: largest response in the series, negative = inhibition, usual class: inhibitors;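 also: the enzyme is Sfp with the accession as filed and its product quenches rhodamine fluorescence; potency is read from the fitted curve at half-maximal effect; 0% = enzyme reaction without inhibitor and -100% = no enzyme wells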
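After 15 min at room temperature with compound, 15 nM Sfp received 5 uM rhodamine-CoA plus 12.5 uM BHQ-2-ybbR (50 mM Hepes pH 7.6, 10 mM MgCl2). Rate came from the fluorescence difference over 30 min, ex 525/em 598 nm.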
* hit, by the source's call; ? = inconclusive; . = no result given; ! = not confirmed by another sample; [ ] = another dose, or the depositor's remark. An excerpt weighted towards active compounds, which were near 4.2% of everything screened. Unless noted, calls follow the shape of the dose curve; as a rule, active = well fitted curve in the direction sought with a large enough effect; inconclusive = small, poorly fitted or top-dose-only effect, or another doubt; inactive = no such curve, though single readings can be large; an effect the other way counts as inactive or inconclusive.

SMILES | ClpP mod | uPA surface inh | TCR act | Sfp PPTase inh
Cc1ccc(-c2nc3ccccc3o2)cc1NC(=O)c1cccc2c(Cl)cccc12 | -1% | . | . | .
Cc1ccc(S(=O)(=O)/N=C(/Sc2ccccc2C(=O)O)c2ccccc2)cc1 | -1% | 6% | 3% | 79µM*
CCOC(=O)c1[nH]c2cc3c(cc2c1NC(=O)CN1CCCC1)OCO3 | 1% | 2% | -3% | -6%
COC(=O)CCC(NC(=O)c1cc(-c2ccc3c(c2)OCCO3)oc1C)C(=O)OC (configuration not stated) | -1% | -2% | 1% | 35µM*
CCCCn1nc(C(=O)NCc2ccccc2CN2CCCC2)c2ccccc2c1=O | -1% | -9% | 4% | .
Cc1ccc(NC(=O)N2CCN(C)c3ncccc32)cc1C | -23% | . | . | .
O=C1CC(N2CCN(c3ccc(O)cc3)CC2)C(=O)N1c1ccc2c(c1)OCO2 (configuration not stated) | . | -1% | -7% | 40µM*
COc1ccc(C2=NN(C(=O)CSc3nnc(-c4ccccc4F)o3)C(c3ccco3)C2)cc1 (configuration not stated) | -11% | -2% | -3%[46.1 µM] | -12%
COc1ccc(C(=O)Oc2ccc3ccc(=O)oc3c2)cc1 | . | 5% | -2% | 1%
c1ccc(N2CCN(c3nc4ccccc4n4cnnc34)CC2)cc1 | -1% | 12% | 0% | 2%
CN(CCOc1ccccc1)CC(=O)Nc1ccc(S(=O)(=O)N2CCCC2)cc1 | 1% | 22% | 3% | 56µM*
O=C(O)C1=CCC(c2ccc(Cl)c(Cl)c2)N(S(=O)(=O)c2ccc(F)cc2)C1c1cccc(F)c1 (configuration not stated) | 1% | . | . | .
CCOC(=O)c1ccc(NC(=O)N2CCN(c3ccccn3)CC2)cc1 | 22µM* | 3% | -4% | 6%
COc1ccc(NC(=O)COC(=O)/C=C/C(=O)OCC(=O)Nc2ccc(OC)c(Cl)c2)cc1Cl | -1% | -10% | -4%[46.1 µM] | 79µM*
CCC(=O)NC(=S)Nc1ccc(NC(=S)NC(=O)c2ccc(C)cc2)cc1 | 1% | 9% | 6% | -4%
O=C(Cn1nc(CNc2ccc(Br)cc2)[n+]2c1CCCCC2)c1ccc([N+](=O)[O-])cc1 | 1% | 0% | -4% | 56µM*
CN(C)S(=O)(=O)c1ccc(-c2csc(N/N=C/c3ccco3)n2)cc1 | . | -6% | 1% | -2%
CCCCCCCCCCCCCCCC[n+]1ccc(CC(O)c2c(C)[nH]c3ccccc23)c2ccccc21 (configuration not stated) | -1% | . | . | .
CCc1nnc(N/N=C/c2ccc(N3CCC(C)CC3)c([N+](=O)[O-])c2)n1N | . | -16% | 2%[46.1 µM] | 71µM*
CCOC(=O)Cn1cc(C#N)c2ccccc21 | 2% | -1% | 10% | 8%
Clc1cncc(Cl)c1NNc1c2ccccc2nc2ccccc12 | 28µM* | -2% | -2%[46.1 µM] | -7%
CCCn1c(C)cc(-c2csc(N)n2)c1C | -5% | 0% | 8% | 56µM*
CCc1ccc(NC(=O)N2CCN(C(=O)C3CCCO3)CC2)cc1 (configuration not stated) | 2% | 5% | -6% | 7%
COc1cccc([C@@H]2Oc3ccc(Br)cc3C[C@H]2OC(=O)Nc2cc(OC)c(OC)c(OC)c2)c1 | . | . | . | 3%
COC(=O)C1=C(C)NC(=O)C1(NC(=O)c1ccc(Cl)cc1)C(F)(F)F (configuration not stated) | -3% | . | . | .
SMILES | ClpP mod | uPA surface inh | TCR act | Sfp PPTase inh
O=C(CN1C(=O)C(c2ccc(F)cc2)=NC12CCCCCC2)Nc1ccc(F)c(Cl)c1 | 1% | . | . | .
O=C(Nc1ccc(Cl)cc1)C(Cl)C(=O)c1ccccc1 (configuration not stated) | 1% | -2% | 14% | 28µM*
Cc1ccc(CNC(=O)C2c3ccccc3C(=O)N3CCc4ccccc4C23)o1 (configuration not stated) | -17% | . | 9% | 14µM*
Brc1ccc2[nH]c3nc(SCCN4CCOCC4)nnc3c2c1 | -2% | 0% | -2% | 4%
Cc1cc(C(=O)COC(=O)CNC(=O)c2ccco2)c(C)n1Cc1ccco1 | -1% | 1% | 0%[46.1 µM] | 7%
CCOC(=O)c1ccc(NS(=O)(=O)c2ccc3[nH]c(=O)[nH]c3c2)cc1 | -2% | . | 2% | 22µM*
CCc1cc(=O)oc2cc3occ(-c4ccc(OC)c(F)c4)c3cc12 | ? | -9% | -4%[46.1 µM] | 20µM*
FC(F)Oc1ccc(-c2csc(NNC3=NCCCCC3)n2)cc1 | . | -4% | 2% | 22µM*
CCCCn1c(-c2ccsc2)nc2c1c(=O)[nH]c(=O)n2CCC | -6% | -1% | . | 35µM*
CCN(CC)CCNC(=S)Nc1ccc(F)cc1 | . | 7% | . | 28µM*
COc1ccccc1NC(=O)C1=C(C)Nc2nc(SCc3cc(C)ccc3C)nn2C1c1ccccc1 (configuration not stated) | 1% | . | . | .
CCOC(=O)C1CCN(C(=O)Cn2nc(C)n3c(cc4c(OC)cccc43)c2=O)CC1 | 2.8µM* | . | . | .
Cc1sc2nc(-c3ccccn3)[nH]c(=O)c2c1-c1ccccc1 | 4% | -13% | 3% | 18µM*
O=C(OCCN1CCN(c2ncc(C(F)(F)F)cc2Cl)CC1)c1ccc(F)cc1 | 2% | 1% | 9% | 3%
CCN1C/C(=C/c2cccs2)c2nc3ccccc3c(C(=O)O)c2C1 | . | 0% | 2% | 45µM*
CCc1ccccc1NC(=O)CC(C)n1nc(C)cc1C (configuration not stated) | -3% | . | . | .
OC1C2COC(O2)[C@H](O)C1O (some centres not stated) | . | . | . | 13%
CCn1c(SCc2nc(-c3ccccc3)no2)nnc1-c1ccco1 | 0% | 3% | -1%[46.1 µM] | 79µM*
Cc1oc2ccc(O)c(CN3CCN(C)CC3)c2c1C(=O)Nc1ccccc1 | -2% | . | . | .
CCn1c(=O)c(=O)[nH]c2cc(C(=O)Nc3ccc(S(=O)(=O)N4CCCC4)cc3)ccc21 | -20% | 4% | 6% | 7%
Cc1[nH]n(-c2ccccc2)c(=O)c1C=NCCc1ccccc1 | -1% | 4% | 2% | 12%
COCCNCC(=O)Nc1ccccc1Sc1ccccc1 | 2% | 9% | -1%[46.1 µM] | 56µM*
CC(C)(C)OC(=O)N1CCC(c2c(C(=O)NCc3cccc(Cl)c3)cnn2-c2ccc(F)cc2)CC1 | 0% | . | . | .
CCc1c(C)c2ccc(O)c(CN(C)C)c2oc1=O | -34% | . | -8% | 10%
CC(C)(C)c1nnc(N/N=C/c2ccccc2)n(N)c1=O | -2% | 4% | -8%[46.1 µM] | 79µM*
SMILES | ClpP mod | uPA surface inh | TCR act | Sfp PPTase inh
CCNC(=O)C1=C(O)c2sccc2N(C)S1(=O)=O | . | -1% | -53% | -2%
COc1ccc(C(=O)n2nc(-c3ccccc3)nc2N)cc1OC | -6% | -1% | 2% | 79µM*
COc1ccc(C(=O)c2c(C(F)(F)F)oc3c2C(=O)c2ccccc2C3=O)cc1 | 3.2µM* | -10% | -3% | -1%
Nc1nc2ncccn2c1-c1ccc(C(F)(F)F)cc1 | -23% | . | . | .
NS(=O)(=O)c1ccc(NC(=S)NC2CC2)cc1 | -2% | -5% | -17% | 10µM*
CCCCCCCCCCCCCCCCCCN(CCCCCCCCCCCCCCCCCC)c1ccc(C=O)cc1 | 1% | . | . | .
Clc1ccc(Nc2nc(C3CC3)cs2)cc1 | -11% | 6% | -5% | ?
CCCCC/C=C/C=C1/C(=O)C=C[C@@H]1C/C=C\CCCC(=O)O | . | . | . | 56µM*!
